The values that follow come from PubChem BioAssay (NCATS).

Structures are written as SMILES. Inconclusive results are not listed. A call without a number means that no potency is given here. The source made the active and inactive calls. Calls come from the whole dose curve; as a rule, active = well fitted inhibition curve with a large enough effect; inconclusive = small, poorly fitted or top-dose-only effect; inactive = no such curve, though single readings can be large or run the other way.
Potency is the fitted concentration of half-maximal effect.

Tumor susceptibility gene 101 protein (Homo sapiens), sequence (Q99816 whole entry, looked up, the tested form may be a part): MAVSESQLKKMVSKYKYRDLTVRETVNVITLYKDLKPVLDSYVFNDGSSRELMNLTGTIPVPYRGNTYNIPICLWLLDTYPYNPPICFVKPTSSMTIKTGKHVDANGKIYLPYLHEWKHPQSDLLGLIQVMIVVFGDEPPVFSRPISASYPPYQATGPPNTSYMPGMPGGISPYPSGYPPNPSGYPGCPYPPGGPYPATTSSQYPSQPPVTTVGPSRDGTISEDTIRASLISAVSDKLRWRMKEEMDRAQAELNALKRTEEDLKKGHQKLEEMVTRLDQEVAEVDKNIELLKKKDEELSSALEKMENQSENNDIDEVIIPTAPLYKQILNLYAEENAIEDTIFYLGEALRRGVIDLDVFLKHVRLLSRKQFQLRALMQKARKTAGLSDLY

This assay has as its target Tumor susceptibility gene 101 protein (Homo sapiens) (UniProt Q99816). Briefly: qHTS Assay for Iinhibitors of HIV-1 Budding by Blocking the Interaction of PTAP/TSG101: Hit Validation (AID 651600). Note: nearly all actives have a fitted effect of over 70% in size. Particulars: PTAP peptide/TSG101 UEV interaction, biochemical assay; series mostly up to 57.5 µM. Summed up: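 Fluorescence polarization binding assay: Tsg101 binding domain (10 uM final) pre-dispensed with compounds, then FITC-labeled PTAP-motif peptide (50 nM final) added; 20 min at r.t. in HEPES pH 7.5 buffer with NaCl, Tween 20, EDTA, TCEP.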
Turning to `CCn1c(/C=C/c2cc[n+](C)cc2)nc2ccccc21`, the Potency result was “inactive”. As to `CCc1cc(C(=O)OC)c(NC(=O)CC2Nc3cc(C)c(C)cc3NC2=O)s1` (configuration not stated), the Potency entry was “inactive”. On to `CCN(CC)C(=O)CSc1nnc2nnc3cc(OC)ccc3n12`, for which the Potency was 29.1 µM (active).

As to `COc1ccc(OC)c(NC(=O)CCN2CC(C)CC(C)C2)c1` (configuration not stated), the Potency entry was “inactive”. Under `CN1CCc2c(sc3c2C(=O)NC(c2ccccn2)N3)C1` (configuration not stated) stands 18.3 µM (active).

`O=C1c2cccc3c([N+](=O)[O-])ccc(c23)C(=O)N1c1ccc(Cl)cn1`: the Potency entry was “inactive”. Under `CCN(CC)c1ccc2cc(-c3nc(-c4ccc(OC)cc4)cs3)c(=O)oc2c1` stands “inactive”. As to `Cc1ccc(C2C=C(c3ccccc3)Nc3nc(NS(C)(=O)=O)nn32)cc1` (configuration not stated), the Potency entry is “inactive”. Take `CC(=O)N1c2ccccc2C(=O)C1N1CCCCC1` (configuration not stated): the Potency entry is “inactive”. For the compound `ClCc1nc2ccccc2n1Cc1ccccc1`, the Potency entry was “inactive”. Under `Cc1c(N=C2N=C(NC(=O)c3ccc(F)cc3)c3ccccc32)c(=O)n(-c2ccccc2)n1C` stands “inactive”.

In the case of `O=C(NCc1ccccc1Br)c1cccc2c1C(=O)c1ccc(N3CCC(Cc4ccccc4)CC3)cc1S2(=O)=O`, the Potency entry is “inactive”.

For the compound `Cc1ccc(NC(=O)/C(C#N)=C(\N)C(Cl)(Cl)Cl)nc1`, the Potency is 18.3 µM (active). In the case of `Cc1ccc(/C=C/C(=O)Nc2ccc(S(=O)(=O)Nc3onc(C)c3C)cc2)cc1`, the Potency entry is “inactive”. Regarding `C#CCn1cc(C=C2C(=O)c3ccccc3C2=O)c2ccccc21`, the Potency result was “inactive”.

For `Cc1cccc2cc(/C=C3\N=C(c4ccccc4)OC3=O)c(N3CCOCC3)nc12`, the Potency entry is “inactive”.

With `O=c1oc2c(CN3CCCCC3)c(O)ccc2cc1-c1nc2ccccc2[nH]1`, the Potency is 18.3 µM (active).
